# Source: the supplement of paper PMC11732987, “Enantioselective OTUD7B fragment discovery through chemoproteomics screening and high-throughput optimisation” (Communications Chemistry, 2025)
# A number with no mark means an inactive call.
# Tests used:
# Assay in all cases: log2 ratio of Biotin-Ahx-Ub-VS probe labelling (fragment/DMSO); higher = less target engagement (more negative = stronger competition), active = hit call of the paper (q ≤ 0.05, log2 ratio ≤ -1)
# Details in all cases: compound concentration: 200 uM; treatment time: 3 h
# USP19 = target: T1, USP19 (UniProt O94966)
# T1 sequence (whole entry): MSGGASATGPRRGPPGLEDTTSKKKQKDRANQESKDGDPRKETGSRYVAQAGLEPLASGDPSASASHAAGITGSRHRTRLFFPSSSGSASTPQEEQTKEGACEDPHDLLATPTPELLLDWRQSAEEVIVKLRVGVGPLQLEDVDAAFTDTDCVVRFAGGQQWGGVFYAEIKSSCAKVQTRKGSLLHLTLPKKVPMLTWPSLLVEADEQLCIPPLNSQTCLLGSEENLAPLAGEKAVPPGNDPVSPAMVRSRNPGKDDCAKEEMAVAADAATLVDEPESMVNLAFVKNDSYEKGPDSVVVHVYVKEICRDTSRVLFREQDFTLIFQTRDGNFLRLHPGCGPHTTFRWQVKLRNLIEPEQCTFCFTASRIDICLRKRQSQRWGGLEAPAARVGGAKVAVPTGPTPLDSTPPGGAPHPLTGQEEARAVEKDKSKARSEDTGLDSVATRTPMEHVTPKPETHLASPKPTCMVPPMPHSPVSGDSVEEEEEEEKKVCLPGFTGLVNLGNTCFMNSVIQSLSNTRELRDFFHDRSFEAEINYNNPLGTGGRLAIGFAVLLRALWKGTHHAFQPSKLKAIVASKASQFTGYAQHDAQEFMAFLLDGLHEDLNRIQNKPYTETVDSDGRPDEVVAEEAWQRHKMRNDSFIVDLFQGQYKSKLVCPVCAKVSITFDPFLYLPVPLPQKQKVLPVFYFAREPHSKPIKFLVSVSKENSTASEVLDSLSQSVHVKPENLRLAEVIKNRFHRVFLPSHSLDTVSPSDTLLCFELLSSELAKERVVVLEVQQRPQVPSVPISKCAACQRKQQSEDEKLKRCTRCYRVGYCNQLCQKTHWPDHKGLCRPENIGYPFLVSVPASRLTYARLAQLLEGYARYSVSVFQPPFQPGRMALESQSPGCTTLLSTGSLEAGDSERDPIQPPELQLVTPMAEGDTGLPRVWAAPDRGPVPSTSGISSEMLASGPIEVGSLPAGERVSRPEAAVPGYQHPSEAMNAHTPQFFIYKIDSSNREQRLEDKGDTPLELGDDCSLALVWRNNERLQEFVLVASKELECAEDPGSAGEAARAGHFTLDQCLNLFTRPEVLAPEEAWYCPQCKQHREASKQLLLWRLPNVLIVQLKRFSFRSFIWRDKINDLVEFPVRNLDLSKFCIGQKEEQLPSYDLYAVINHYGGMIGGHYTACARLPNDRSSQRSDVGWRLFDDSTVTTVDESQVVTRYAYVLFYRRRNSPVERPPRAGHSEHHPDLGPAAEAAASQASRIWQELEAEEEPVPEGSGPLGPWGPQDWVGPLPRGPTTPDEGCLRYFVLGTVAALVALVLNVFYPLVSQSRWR
# In short: (§1)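 Fragment (200 µM) or vehicle was incubated for 3 h with triplicate HEK293T lysate samples of 495 µg, which were then treated with Biotin-Ahx-Ub-VS at 0.5 µM final for 1 h. Labelled DUBs were enriched on NeutrAvidin, digested with LysC and trypsin, and analysed by diaPASEF LC-MS/MS. Values are average log2 fragment/vehicle ratios from an unpaired t-test on global-median-normalised Spectronaut label-free quantities, using proteins with ≥2 unique peptides.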
# USP24 = USP24 (UniProt Q9UPU5)
# USP24, sequence (Q9UPU5 whole entry): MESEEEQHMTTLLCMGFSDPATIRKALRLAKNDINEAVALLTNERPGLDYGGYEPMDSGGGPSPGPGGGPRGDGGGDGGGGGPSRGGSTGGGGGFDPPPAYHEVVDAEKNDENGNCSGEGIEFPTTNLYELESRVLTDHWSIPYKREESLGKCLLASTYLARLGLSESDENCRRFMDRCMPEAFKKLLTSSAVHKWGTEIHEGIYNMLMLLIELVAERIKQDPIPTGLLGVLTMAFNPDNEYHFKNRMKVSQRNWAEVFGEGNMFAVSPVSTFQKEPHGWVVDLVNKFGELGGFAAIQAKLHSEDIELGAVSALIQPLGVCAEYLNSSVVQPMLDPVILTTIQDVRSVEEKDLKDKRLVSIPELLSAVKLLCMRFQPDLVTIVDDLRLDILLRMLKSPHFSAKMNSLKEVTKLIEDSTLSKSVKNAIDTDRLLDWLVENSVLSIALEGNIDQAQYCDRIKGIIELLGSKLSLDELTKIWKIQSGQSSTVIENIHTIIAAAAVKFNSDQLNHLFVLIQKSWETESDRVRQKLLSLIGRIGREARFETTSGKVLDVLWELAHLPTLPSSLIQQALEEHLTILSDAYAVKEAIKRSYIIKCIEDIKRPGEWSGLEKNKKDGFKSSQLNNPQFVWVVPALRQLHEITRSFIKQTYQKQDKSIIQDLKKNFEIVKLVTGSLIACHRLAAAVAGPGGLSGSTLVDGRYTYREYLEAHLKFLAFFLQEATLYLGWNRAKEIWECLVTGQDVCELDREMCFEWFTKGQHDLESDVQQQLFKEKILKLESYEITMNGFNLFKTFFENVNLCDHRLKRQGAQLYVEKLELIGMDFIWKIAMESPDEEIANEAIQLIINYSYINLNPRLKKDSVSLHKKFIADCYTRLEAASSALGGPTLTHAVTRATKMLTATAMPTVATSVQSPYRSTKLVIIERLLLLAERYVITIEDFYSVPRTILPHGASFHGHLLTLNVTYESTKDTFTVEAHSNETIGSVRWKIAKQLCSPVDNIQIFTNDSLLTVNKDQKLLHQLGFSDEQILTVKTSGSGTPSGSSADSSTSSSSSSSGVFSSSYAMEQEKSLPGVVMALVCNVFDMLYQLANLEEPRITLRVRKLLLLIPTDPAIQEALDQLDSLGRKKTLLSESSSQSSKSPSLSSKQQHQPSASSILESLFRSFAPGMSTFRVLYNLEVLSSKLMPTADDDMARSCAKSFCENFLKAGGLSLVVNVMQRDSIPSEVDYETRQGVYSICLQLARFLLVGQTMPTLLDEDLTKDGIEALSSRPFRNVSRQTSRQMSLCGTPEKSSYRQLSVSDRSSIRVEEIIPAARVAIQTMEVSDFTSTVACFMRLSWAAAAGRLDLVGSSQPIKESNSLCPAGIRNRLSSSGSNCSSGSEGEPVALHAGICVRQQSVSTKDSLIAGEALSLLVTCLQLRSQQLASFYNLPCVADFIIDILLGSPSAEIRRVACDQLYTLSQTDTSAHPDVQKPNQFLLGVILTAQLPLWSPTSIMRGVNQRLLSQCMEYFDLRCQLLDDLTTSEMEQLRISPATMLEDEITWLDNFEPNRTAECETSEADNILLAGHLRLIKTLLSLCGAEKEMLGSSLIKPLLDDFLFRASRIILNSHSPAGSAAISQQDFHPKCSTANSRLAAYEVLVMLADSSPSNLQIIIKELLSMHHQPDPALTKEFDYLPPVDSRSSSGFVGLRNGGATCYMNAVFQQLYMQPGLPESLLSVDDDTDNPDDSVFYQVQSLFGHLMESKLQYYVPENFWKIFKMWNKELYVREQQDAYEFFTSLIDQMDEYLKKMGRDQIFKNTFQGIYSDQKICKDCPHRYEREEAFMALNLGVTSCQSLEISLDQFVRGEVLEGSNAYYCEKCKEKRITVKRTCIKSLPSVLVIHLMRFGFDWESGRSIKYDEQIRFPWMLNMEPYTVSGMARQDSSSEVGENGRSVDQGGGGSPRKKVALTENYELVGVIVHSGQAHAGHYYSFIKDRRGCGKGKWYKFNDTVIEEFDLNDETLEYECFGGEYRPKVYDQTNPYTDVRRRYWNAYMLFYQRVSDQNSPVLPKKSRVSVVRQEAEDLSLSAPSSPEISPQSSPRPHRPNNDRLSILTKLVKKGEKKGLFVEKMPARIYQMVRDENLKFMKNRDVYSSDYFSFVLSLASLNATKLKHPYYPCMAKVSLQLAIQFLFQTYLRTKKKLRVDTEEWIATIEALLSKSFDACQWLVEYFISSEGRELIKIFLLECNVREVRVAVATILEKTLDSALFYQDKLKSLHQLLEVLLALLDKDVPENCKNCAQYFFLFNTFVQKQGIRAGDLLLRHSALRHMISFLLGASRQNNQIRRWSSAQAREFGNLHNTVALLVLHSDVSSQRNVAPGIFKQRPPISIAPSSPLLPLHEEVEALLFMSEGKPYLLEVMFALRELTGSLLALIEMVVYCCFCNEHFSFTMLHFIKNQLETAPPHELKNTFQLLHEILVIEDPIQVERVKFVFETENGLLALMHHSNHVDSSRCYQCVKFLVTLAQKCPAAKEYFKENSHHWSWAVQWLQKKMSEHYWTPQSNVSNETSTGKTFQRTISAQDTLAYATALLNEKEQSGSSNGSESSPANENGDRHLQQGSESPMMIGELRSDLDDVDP
# In short: as §1
# USP25 = target: T2, USP25 (UniProt Q9UHP3)
# T2 sequence (whole entry): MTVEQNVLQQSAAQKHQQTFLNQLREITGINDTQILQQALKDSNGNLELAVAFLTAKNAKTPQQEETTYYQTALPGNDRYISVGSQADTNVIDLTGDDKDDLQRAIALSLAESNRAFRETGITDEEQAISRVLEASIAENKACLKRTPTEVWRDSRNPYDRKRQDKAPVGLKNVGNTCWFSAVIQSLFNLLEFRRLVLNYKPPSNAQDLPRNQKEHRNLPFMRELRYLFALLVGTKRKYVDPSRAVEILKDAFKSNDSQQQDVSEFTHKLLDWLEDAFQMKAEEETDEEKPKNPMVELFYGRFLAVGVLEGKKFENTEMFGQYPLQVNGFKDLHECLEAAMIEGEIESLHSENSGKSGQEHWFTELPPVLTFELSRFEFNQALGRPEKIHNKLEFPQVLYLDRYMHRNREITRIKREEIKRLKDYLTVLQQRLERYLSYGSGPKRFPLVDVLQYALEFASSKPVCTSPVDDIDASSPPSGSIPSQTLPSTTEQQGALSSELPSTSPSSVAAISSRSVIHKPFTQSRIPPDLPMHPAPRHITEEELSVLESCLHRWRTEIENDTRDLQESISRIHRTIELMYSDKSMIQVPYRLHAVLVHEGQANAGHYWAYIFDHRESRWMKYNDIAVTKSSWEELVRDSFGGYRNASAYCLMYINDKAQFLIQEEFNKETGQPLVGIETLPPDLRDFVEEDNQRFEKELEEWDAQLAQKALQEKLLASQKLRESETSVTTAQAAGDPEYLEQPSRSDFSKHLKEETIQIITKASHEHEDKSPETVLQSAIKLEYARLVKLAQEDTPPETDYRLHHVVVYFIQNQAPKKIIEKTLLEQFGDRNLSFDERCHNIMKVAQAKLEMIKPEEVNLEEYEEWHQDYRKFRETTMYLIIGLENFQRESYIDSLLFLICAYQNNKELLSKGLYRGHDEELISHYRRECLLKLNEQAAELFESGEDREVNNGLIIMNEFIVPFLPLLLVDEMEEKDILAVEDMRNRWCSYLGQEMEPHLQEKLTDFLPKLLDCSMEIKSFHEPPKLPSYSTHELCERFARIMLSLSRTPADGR
# In short: as §1
# USP28 = target: T3, USP28 (UniProt Q96RU2)
# T3 sequence (whole entry): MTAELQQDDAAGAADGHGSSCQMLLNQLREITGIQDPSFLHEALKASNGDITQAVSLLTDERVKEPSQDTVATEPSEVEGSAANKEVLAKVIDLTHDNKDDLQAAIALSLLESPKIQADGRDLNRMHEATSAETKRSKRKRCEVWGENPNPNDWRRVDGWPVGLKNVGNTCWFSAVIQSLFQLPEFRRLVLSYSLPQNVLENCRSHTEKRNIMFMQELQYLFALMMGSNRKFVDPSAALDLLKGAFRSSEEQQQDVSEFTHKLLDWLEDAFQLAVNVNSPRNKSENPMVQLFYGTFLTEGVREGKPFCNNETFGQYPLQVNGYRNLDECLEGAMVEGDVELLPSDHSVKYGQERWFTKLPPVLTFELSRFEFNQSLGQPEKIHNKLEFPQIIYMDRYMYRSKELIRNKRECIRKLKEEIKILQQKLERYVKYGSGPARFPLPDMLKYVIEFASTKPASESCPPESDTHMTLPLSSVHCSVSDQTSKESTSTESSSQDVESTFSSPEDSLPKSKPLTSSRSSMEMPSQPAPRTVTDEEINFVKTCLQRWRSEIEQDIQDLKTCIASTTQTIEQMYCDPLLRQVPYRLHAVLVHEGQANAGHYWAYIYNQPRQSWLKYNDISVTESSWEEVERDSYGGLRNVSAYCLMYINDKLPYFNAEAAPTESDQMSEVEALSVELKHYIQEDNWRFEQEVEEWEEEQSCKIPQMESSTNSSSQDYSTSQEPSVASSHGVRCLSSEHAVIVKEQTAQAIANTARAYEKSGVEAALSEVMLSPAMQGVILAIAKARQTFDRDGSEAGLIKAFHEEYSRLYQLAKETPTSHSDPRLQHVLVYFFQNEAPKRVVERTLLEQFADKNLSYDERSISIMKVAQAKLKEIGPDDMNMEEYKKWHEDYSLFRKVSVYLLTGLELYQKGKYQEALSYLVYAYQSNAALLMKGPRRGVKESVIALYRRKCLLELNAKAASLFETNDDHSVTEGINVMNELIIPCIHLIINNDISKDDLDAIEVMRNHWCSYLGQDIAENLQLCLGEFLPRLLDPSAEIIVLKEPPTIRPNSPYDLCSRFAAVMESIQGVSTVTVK
# In short: as §1
smiles,measurement,setting,value
O=C(CCl)Nc1cc2c(cc1Cl)OCCO2,log2 ratio of Biotin-Ahx-Ub-VS probe labelling,USP19,0.00638
same,log2 ratio of Biotin-Ahx-Ub-VS probe labelling,USP24,-0.0527
same,log2 ratio of Biotin-Ahx-Ub-VS probe labelling,USP25,-1.52 (active)
same,log2 ratio of Biotin-Ahx-Ub-VS probe labelling,USP28,-1.81 (active)
